Results from the supplement of paper PMC3842684.

system: P. falciparum NF54-pfs16-GFP early (I-III) stage gametocytes; assay: relative % inhibition of viable gametocyte number; higher = more gametocytocidal; settings: 0.5 µM; stage: early (I-III) gametocyte; incubation 72 h
Procedure, shortened: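 NF54 pfs16-GFP gametocytes, magnet-isolated at early (I/IIa, day 2) or late (day 8) stage, were plated at 10% parasitaemia, 0.1% haematocrit in 384-well poly-D-lysine imaging plates with compound in duplicate at 5 or 0.5 µM. Plates were incubated 72 h at 37°C, 5% CO2, 5% O2, then overnight with MitoTracker Red. Confocal imaging counted elongated GFP objects with MitoTracker signal above cut-off as viable gametocytes. Relative inhibition was normalised to in-plate vehicle and positive-control wells.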

Row | SMILES | relative % inhibition [%]
1 | c1ccc(Cn2c(N=Nc3c(Nc4ccccc4)ccc4ccccc34)nc3ccccc32)cc1 | 62.1
2 | COc1ccc(C(=O)C2CC2c2ccc(Cl)cc2)cc1 (stereo not drawn) | 8.75
3 | C=CCc1c(C)nc2ccccc2c1O | 5.51
4 | CCc1ccc(CNCC(O)c2ccccc2)cc1 (stereo not drawn) | 9.08
5 | Cc1ccc(NC(=O)Nc2cccc(Cl)c2)cc1F | 11
6 | O=C(NCC1Cc2cccc(-c3ccncc3)c2O1)c1csc2c1CCCC2 (stereo not drawn) | -5.92
7 | O=C(NCCCN1CCC(N2CCCCC2)CC1)C1=Cc2cc(Br)ccc2OC1 | 42.8
8 | COc1cc(SC)ccc1C(=O)N1CCCC(C)C1 (stereo not drawn) | -24.7
9 | Cc1cccc(N2C(=O)C3C(C2=O)C2(c4ccccc4)C(=O)C3(c3ccccc3)C(c3ccc4c(c3)OCO4)=C2c2ccc3c(c2)OCO3)c1 (stereo not drawn) | 56.2
10 | Cn1c(=O)n(C)c2cc(CNCCNc3ccnc4cc(Cl)ccc34)ccc21 | 86.6
11 | Cc1ccc(Cl)cc1N1CCN(CCCNC(=O)C2CCN(c3nc4ccccc4[nH]3)CC2)CC1 | 20
12 | COC(=O)c1ccc(Cl)c2c1C1C=CCC1C(c1cccc3ccccc13)N2 (stereo not drawn) | -9.28
13 | CCC(O)c1ccc(Br)cc1NC(=O)c1cccc(Cl)c1 (stereo not drawn) | 3.28
14 | CCOC(=O)c1cnc2c(C)cccc2c1Nc1ccc(C(C)=O)cc1 | -9.17
15 | O=C(NCc1ccco1)C1CCN(S(=O)(=O)c2ccc(Cl)cc2)CC1 | 7.81
16 | O=c1nc(C=Cc2ccc(Br)cc2)oc2ccccc12 | 10.7
17 | COc1ccc(C(=O)C(CCC(CNC(C)(C)C)C(=O)c2ccc(OC)cc2)CNC(C)(C)C)cc1 (stereo not drawn) | 62.7
18 | CC1=C(CC(=O)c2cccc([N+](=O)[O-])c2)C(=O)c2ccccc2C1=O | 48
